Source: PubChem BioAssay (NCI)
This is part of a sample that, as a whole, favours compounds with a hit. Of some 79,000 tested, about 15% had one in any assay. The source made the active and inactive calls. No stated cut-off is given here; in the data, active means growth inhibition above about 70%; inactive means the rest.

Experiments:
[1] = NCI Yeast Anticancer Drug Screen. Data for the rad50 strain (AID 155);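 further: 0% = growth of vehicle-only cultures of the same strain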; settings: S. cerevisiae rad50 strain growth inhibition; at 50.0 µM; stronger effect = higher value
How it was run: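 A DNA repair-deficient yeast mutant serves as the test organism; compound-induced growth inhibition is calculated against vehicle-treated cells.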

[2] = NCI Yeast Anticancer Drug Screen. Data for the mec2-1 strain (AID 157); settings: S. cerevisiae mec2-1 strain, at 50.0 µM, stronger effect = higher value
How it was run: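 Growth inhibition is read against vehicle-treated controls after compound exposure of the mec2-1 yeast strain, which is defective in DNA damage repair or cell cycle control.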

[3] = NCI Yeast Anticancer Drug Screen. Data for the sgs1 mgt1 strain (AID 161);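 further: 0% = growth of cultures given vehicle only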; settings: S. cerevisiae sgs1 mgt1 strain, at 50.0 µM, stronger effect = higher value
How it was run: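 Growth of a repair-deficient yeast mutant was monitored after compound treatment and expressed as inhibition relative to vehicle-treated cultures.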

[4] = NCI Yeast Anticancer Drug Screen. Data for the cln2 rad14 strain (AID 165);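 further: 0% = growth equal to vehicle treated cultures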; settings: S. cerevisiae cln2 rad14 strain, at 50.0 µM, stronger effect = higher value
How it was run: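 Growth inhibition, relative to vehicle-treated controls, is the read-out. The test organism is a yeast strain with defined genetic alterations, cln2 rad14.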

[5] = NCI Yeast Anticancer Drug Screen. Data for the bub3 strain (AID 167); settings: S. cerevisiae bub3 mutant strain, at 50.0 µM, stronger effect = higher value
How it was run: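 Inhibition values come from growth of compound-treated mutant yeast normalised to vehicle-treated controls.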

[6] = NCI Yeast Anticancer Drug Screen. Data for the mlh1 rad18 strain (AID 175); settings: S. cerevisiae mlh1 rad18 strain growth inhibition; at 50.0 µM; stronger effect = higher value
How it was run: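 Cells of a genetically altered yeast strain, deficient in DNA damage repair, were treated with compound. Their growth was then compared with that of vehicle-treated cultures to give inhibition.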

Measured: growth inhibition

O=C1CCCCC/C1=C\O
inactive: [1] 2.8% | [2] -12.1% | [3] -10.6% | [4] -11.9% | [5] -23.9% | [6] 5.15%

OC(c1ccccc1)(c1ccccc1)c1nc2ccccc2[nH]1
inactive: [1] 2.7% | [2] -1.75% | [3] 14.2% | [4] -19.8% | [5] -0.1% | [6] -0.9%

COC(=O)C(C)(C#N)/C(C)=C/C(C)C (stereo not drawn)
inactive: [1] -12.7% | [2] -20.9% | [3] -12.8% | [4] -3.9% | [5] -24.8% | [6] -33%

CN(C)c1ccc(/C=N/NC(=O)NN)cc1
inactive: [1] 6.2% | [2] -12.3% | [3] -23.3% | [4] -2.85% | [5] -2.15% | [6] -15.9%

CC(C)CCC(=O)C(C)C
inactive: [1] 19.7% | [2] -9.55% | [3] 13.2% | [4] 11.5% | [5] 10.8% | [6] 15.2%

CC(C)CCNc1ncnc2[nH]ncc12
inactive: [1] -16.5% | [2] -31.7% | [3] -26.2% | [4] -35.1% | [5] -13.8% | [6] -18.4%

O=c1[nH]c2c(c(=O)[nH]1)SSC2
inactive: [1] -24.4% | [2] -12.8% | [3] -39.4% | [4] -7.7% | [5] -28.4% | [6] -10.1%

CC(=O)Nc1c(C)ccc(C)c1C(=O)O
inactive: [1] 3.65% | [2] -0.7% | [3] 8.25% | [4] 1.15% | [5] 13.8% | [6] 11.8%

O=C(c1ccc(Cl)c(Cl)c1)n1c2ccccc2c2ccccc21
inactive: [1] -0.65% | [2] -47.5% | [3] -12.3% | [4] 3.8% | [5] -4.1% | [6] 2.4%

CCc1cc(-c2cc(CC)on2)no1
inactive: [1] -3.3% | [2] -14.9% | [3] -12.4% | [4] -1.15% | [5] -19.2% | [6] 1.4%

Cc1ccc2[nH]c(C)c(C(=O)c3cccnc3)c2c1
inactive: [1] -7.55% | [2] 0.85% | [3] 13.2% | [4] -13.3% | [5] -18.6% | [6] -8.4%

Nc1ccc(Nc2ccc([N+](=O)[O-])cc2S(=O)(=O)O)cc1
inactive: [1] 9.1% | [2] 4% | [3] -17% | [4] -16.4% | [5] -7.65% | [6] 10.8%

NC(=O)CC(N)C(N)=O (stereo not drawn)
inactive: [1] -8.25% | [2] -33.1% | [3] -47.8% | [4] 13.2% | [5] -18.3% | [6] -3.25%

COC(=O)c1cc2/c(=N/O)c3ccccc3sc2o1
inactive: [1] -0.45% | [2] -23.1% | [3] -2.1% | [4] 0.75% | [5] -16.4% | [6] -28.8%

COc1ccc(/C(=C/n2ccnc2)C(=O)c2ccc(OC)c(OC)c2)cc1
inactive: [1] -41.6% | [2] -18.7% | [3] -44.8% | [4] 5.8% | [5] -25.4% | [6] -44.5%

C=C1CC[C@H]2C(=O)OC(c3ccoc3)C[C@]2(C)C/C=C\C=C/1C(=O)OC (stereo partly drawn)
inactive: [1] -10.8% | [2] -11.7% | [3] -19.8% | [4] -6% | [5] -27.2% | [6] -22.6%

COc1c2occc2c(S(=O)(=O)O)c2ccc(=O)oc12
inactive: [1] -12.5% | [2] 4.05% | [3] 6.45% | [4] 3.75% | [5] -40.6% | [6] 2.7%

CC(C)(NC(=O)c1ccccc1)NC(=O)c1ccccc1
inactive: [1] 5.35% | [2] -10.1% | [3] -5.8% | [4] -38.2% | [5] 5.55% | [6] -6.35%

O=P(NC1CCCCC1)(NC1CCCCC1)NC1CCCCC1
inactive: [1] 19.1% | [2] -1.75% | [3] -0.75% | [4] 12.1% | [5] 12.8% | [6] 14.2%

COc1ccc2nc(NC(=O)C(=O)C(C#N)c3ccc(Cl)c(Cl)c3)sc2c1 (stereo not drawn)
inactive: [1] 36.2% | [2] 5.4% | [3] 19.1% | [4] 33.9% | [5] -2.2% | [6] 36.4%

OC(c1ccccc1)(c1c2ccccc2cc2ccccc12)C1CCC1 (stereo not drawn)
inactive: [1] 16.8% | [2] 20.1% | [3] 0.9% | [4] 9.75% | [5] 13% | [6] -5.65%

O=C(O)C12CCC(CC1=O)C2 (stereo not drawn)
inactive: [1] 5.8% | [2] 4.4% | [3] 11.3% | [4] 13.7% | [5] -2% | [6] 14.1%

Cc1ccc(N2[C@H]3CCCN3c3ccc(C)cc3[C@@H]2C(F)(F)F)cc1
inactive: [1] 16.3% | [2] 0.8% | [3] 29.5% | [4] -2.25% | [5] -15.5% | [6] 2%

COc1cc(O)c(C(=O)C2Cc3ccccc32)c(OC)c1 (stereo not drawn)
inactive: [1] -20.6% | [2] 12.5% | [3] 24.1% | [4] 21.6% | [5] 9.1% | [6] 41.8%

CC(C)=CCC/C(C)=C\CC/C(C)=C/CO
inactive: [1] -52.5% | [2] -77.8% | [3] -39.6% | [4] -26.1% | [5] -46.7% | [6] -41.5%

C=C(CC(=O)OCC)C(=O)OCC
inactive: [1] 15.4% | [2] 4.6% | [3] 18.4% | [4] 1.95% | [5] 1.25% | [6] 13.8%

O=C(O)c1ccc(Cl)c(C(=O)O)c1
inactive: [1] 13.8% | [2] 4.65% | [3] 26.7% | [4] 3.15% | [5] -11.7% | [6] 11.8%

CCOC(=O)CNC(=O)CNC(=O)CNC(=O)CN
inactive: [1] 0.1% | [2] 2.5% | [3] 15.8% | [4] -20.4% | [5] -3.85% | [6] -16.6%

NC(=O)NN1CC(=O)N(c2ccccc2)CC1=O
inactive: [1] 7.75% | [2] 8.2% | [3] 6.8% | [4] -18.1% | [5] 14.2% | [6] 28.6%

NN1CCOC1=O
inactive: [1] 1.4% | [2] -35.9% | [3] 11.7% | [4] -2.9% | [5] -14.1% | [6] -1.7%

CCC(=O)c1cc(-c2cc(C(=O)CC)[nH]n2)n[nH]1
inactive: [1] -27.5% | [2] 3.95% | [3] -5.7% | [4] -18.4% | [5] 2.15% | [6] 3.85%

COC(=O)C1=NC(=O)C(C#N)=C(C(=O)OC)C1(C(=O)c1ccc(OC)cc1)c1ccc(OC)cc1 (stereo not drawn)
inactive: [1] -39.9% | [2] 3.7% | [3] -9.15% | [4] 13.8% | [5] 11.9% | [6] -12.1%

O=C1S/C(=C2\C(=O)N(CN3CCCCC3)c3ccc(Br)cc32)C(=O)N1CN1CCCCC1
inactive: [1] 37.4% | [2] -2.9% | [3] 9.35% | [4] -2.05% | [5] -1.6% | [6] 22.2%

O=C1CCCc2ccccc21
inactive: [1] -2.35% | [2] -11.3% | [3] -29.9% | [4] -30.3% | [5] -14% | [6] 1%

CC1(O)CCC(O)CC1CC[N+](C)(C)[O-] (stereo not drawn)
inactive: [1] 7.35% | [2] 1.3% | [3] 8.8% | [4] 4.75% | [5] 3.3% | [6] 5.55%

C[N+](=C\c1ccccc1O)/N=C\c1ccccc1O
inactive: [1] 7.15% | [2] 2.05% | [3] 6.75% | [4] -35.6% | [5] 8.2% | [6] -1.5%

Nc1ccc(C(=O)O)cc1O
inactive: [1] 13.7% | [2] 14.2% | [3] 13.9% | [4] 20.4% | [5] 9.65% | [6] -7%

c1ccc(-c2nnc(-c3ccccn3)c3c2C[C@@H]2C[C@@H]4Cc5c(-c6ccccn6)nnc(-c6ccccn6)c5[C@@H]4[C@H]32)nc1
inactive: [1] -4.95% | [2] 0.1% | [3] -16.4% | [4] 9.25% | [5] 10.3% | [6] -17.4%
